Source: PubChem
Most compounds without a hit are left out; they make up all but 2.4% or so of the library.
D2 antagonist – antagonizes the human D2 dopamine receptor; P14416; HEK293 TREx D2 cells, calcium flux, dopamine EC80; inhibition, % at 10 µM; actives 2% (n = 340,000); AID 485344; in the data active means inhibition above about 30%; inactive means below that, where a call was filed; further: 0% is about no effect
Target sequence (P14416 whole entry, looked up): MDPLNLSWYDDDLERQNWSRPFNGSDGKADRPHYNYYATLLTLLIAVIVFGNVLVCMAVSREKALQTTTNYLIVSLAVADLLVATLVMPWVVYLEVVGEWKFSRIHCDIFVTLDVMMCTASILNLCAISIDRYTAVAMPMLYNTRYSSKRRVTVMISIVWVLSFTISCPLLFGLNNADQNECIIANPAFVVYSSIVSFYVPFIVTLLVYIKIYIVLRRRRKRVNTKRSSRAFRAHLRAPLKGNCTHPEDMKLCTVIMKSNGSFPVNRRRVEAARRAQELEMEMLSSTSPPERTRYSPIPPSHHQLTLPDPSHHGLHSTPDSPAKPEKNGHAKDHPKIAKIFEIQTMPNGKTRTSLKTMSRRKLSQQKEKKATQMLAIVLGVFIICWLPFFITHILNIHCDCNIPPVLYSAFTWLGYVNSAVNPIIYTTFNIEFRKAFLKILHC
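Calcium mobilization kinetics were recorded at 1 s intervals in tetracycline-induced HEK293 T-REx D2 cells, first for 180 s after compound addition and then 180 s after EC80 dopamine.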
D2 PAM-1 – potentiates the human D2 dopamine receptor allosterically | P14416 | potentiation, % (no concentration beside the values) | actives 0.23% (n = 360,000) | DiscoveRx D2 beta-arrestin cells, luminescence, 90 min; 100% = 57 uM dopamine signal; in the data active means potentiation above about 50%; inconclusive means mostly about 30% to 49%
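D2 cells co-treated with compound plus 50 nM dopamine (EC20) for 90 min at 37 deg C to detect potentiation. Beta-arrestin recruitment was read as enzyme-fragment luminescence after 1 h at ambient temperature. Full response was set by 57 uM dopamine.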
D2 ag-1 – human D2 receptor agonism in beta-arrestin assay. P14416. AID 624465. activation, % (test concentration not listed). actives 0.084% (n = 360,000). DiscoveRx PathHunter D2 beta-arrestin, luminescence, 90 min; 100% = 57 uM dopamine signal; in the data active means activation above about 40%; inconclusive means between about 15% and that limit
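DiscoveRx PathHunter D2 beta-arrestin cells (2,100/well) attached overnight, then compound-stimulated 90 min at 37 C in HBSS/10 mM HEPES/0.1% Tween-20 buffer; beta-galactosidase complementation read by luminescence after 1 h at ambient temperature. Dopamine 57 uM final (EC100) as control.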
D2 PAM-2 – D2 dopamine receptor (human) potentiation | potentiation, % at 10 µM | HEK293 T-REx D2, calcium flux, EC20 dopamine potentiation | actives 0.34% (n = 340,000);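 active means potentiation over 3 SD above the plate norm, cut at about 30% in these data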; further: 0% is about no effect
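Cells plated with tetracycline inducer and held overnight at 30 C; calcium dye loaded 30–90 min at room temperature; baseline taken, compound added and read 180 s; EC20 dopamine then added and read 180 s.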
D2 ag-2 – D2 dopamine receptor (human) agonism; HEK293 T-REx D2 cells, calcium flux agonist mode; activation, % at 2 µM; actives 0.53% (n = 340,000);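 active means activation over 3 SD above normal in the single-dose calcium agonist read, cut at about 30% in these data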; further: 0% is about no effect
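HEK293 Trex D2 cells, tetracycline-induced, o/n 30 C 5% CO2; no-wash Ca dye, RT 30–90 min; 10-cycle baseline, 23 nl cpd added, kinetic Ca read 180 s; agonist hits = positive Ca response.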
* hit, by the source's call.

What do the screens show for `Oc1ccc(Cl)cc1CN1CCN(Cc2ccccc2)CC1`?
D2 antagonist: 32*; D2 PAM-1: -41; D2 ag-1: -2; D2 PAM-2: -24; D2 ag-2: -1

What do the screens show for `CSc1ncc(CN2CCCC(C(=O)c3ccccc3SC)C2)cn1` (stereo unspecified)?
D2 antagonist: 5; D2 PAM-1: -34; D2 ag-1: -5; D2 PAM-2: -15; D2 ag-2: -1

Results for CN(C)C1(CNC(=O)Nc2ccc(Cl)c(Cl)c2)CCCCC1 ?
D2 antagonist: 54*; D2 PAM-1: -15; D2 ag-1: -2; D2 PAM-2: -34; D2 ag-2: 3

Results for Cc1cc(-n2c(/C=C/c3cccs3)nc3ccccc3c2=O)ccc1Br ?
D2 PAM-2: 9; D2 ag-2: 1

How did CC1=C(C)CN2CC(C#N)=C(N)C2C1 (stereo unspecified) do in these assays?
D2 PAM-1: 3; D2 ag-1: 0

How did C=CCn1c(O)c(C(CC)=NC2CC2)c(=O)[nH]c1=O do in these assays?
D2 antagonist: 39*; D2 PAM-1: 11; D2 ag-1: 0; D2 PAM-2: -12; D2 ag-2: 0

How did CCCCCCN1CCN(c2ccccc2Cl)CC1 do in these assays?
D2 antagonist: 76*; D2 PAM-1: -11; D2 ag-1: 2; D2 PAM-2: -28; D2 ag-2: 4

What do the screens show for `Cn1cc(C(=O)OCC(=O)NC2CCCCC2)c2ccccc21`?
D2 antagonist: 39*; D2 PAM-1: -1; D2 ag-1: -6; D2 PAM-2: 3; D2 ag-2: 0

How did CC1CCN(C(=O)COC(=O)c2cn(C)c3ccccc23)CC1 do in these assays?
D2 antagonist: 3; D2 PAM-1: -4; D2 ag-1: -1; D2 PAM-2: -18; D2 ag-2: 0

How did CCC(C)N1C(=O)NC(=O)C2(Cc3c(ccc4ccccc34)N(C)C2)C1=O (stereo unspecified) do in these assays?
D2 antagonist: -27; D2 PAM-1: 77*; D2 ag-1: 8; D2 PAM-2: 10; D2 ag-2: -1

What do the screens show for `Nc1ccc2ccc3cccc[n+]3c2c1`?
D2 antagonist: 1; D2 PAM-1: 4; D2 ag-1: -1; D2 PAM-2: 3; D2 ag-2: 31*

What do the screens show for `N#CC(C#N)=Cc1ccc(O)c(O)c1`?
D2 antagonist: -22; D2 PAM-1: -5; D2 ag-1: -4; D2 PAM-2: 9; D2 ag-2: 1

What do the screens show for `O=C1C=C(N2CC2)c2ccccc2C1=O`?
D2 PAM-1: 4; D2 ag-1: 51*

What do the screens show for `COc1ccc2[nH]cc(CCN)c2c1`?
D2 antagonist: -4; D2 PAM-1: -48; D2 ag-1: 5; D2 PAM-2: -4; D2 ag-2: 34*

What do the screens show for `CCc1ccc(-c2nn(Cc3ccccc3)cc2C=O)cc1`?
D2 antagonist: 35*; D2 PAM-1: 0; D2 ag-1: -7; D2 PAM-2: -4; D2 ag-2: 1

Results for Cc1ccccc1-c1nn2c(=O)cc(CN3CCN(C(=O)COc4ccccc4Cl)CC3)nc2s1 ?
D2 PAM-2: -4; D2 ag-2: 0

What do the screens show for `Cc1ccccc1Cn1cccc(C(=O)Nc2cc(Cl)ccc2C#N)c1=O`?
D2 PAM-2: -12

Results for Cc1ccc(-n2c(/C=C/c3ccccc3)nc3ccccc3c2=O)cc1Cl ?
D2 PAM-2: 7; D2 ag-2: 0

What do the screens show for `CCN(CC)C(=O)c1ccc(NC(=O)CNC(C)c2cccc3ccccc23)cc1` (stereo unspecified)?
D2 antagonist: -18; D2 PAM-1: -4; D2 ag-1: 2; D2 PAM-2: -10; D2 ag-2: 0
